40 compounds from ChEMBL document CHEMBL3988442, “University of Dundee, Small-Polar-MMV Screening Library” (2021) can be followed below.

Structures are written as SMILES.

In this assay the target is T1, Aspartate--tRNA(Asp/Asn) ligase (Mycobacterium tuberculosis (strain ATCC 25618 / H37Rv)) (UniProt P9WFW3).
T1 sequence (whole entry): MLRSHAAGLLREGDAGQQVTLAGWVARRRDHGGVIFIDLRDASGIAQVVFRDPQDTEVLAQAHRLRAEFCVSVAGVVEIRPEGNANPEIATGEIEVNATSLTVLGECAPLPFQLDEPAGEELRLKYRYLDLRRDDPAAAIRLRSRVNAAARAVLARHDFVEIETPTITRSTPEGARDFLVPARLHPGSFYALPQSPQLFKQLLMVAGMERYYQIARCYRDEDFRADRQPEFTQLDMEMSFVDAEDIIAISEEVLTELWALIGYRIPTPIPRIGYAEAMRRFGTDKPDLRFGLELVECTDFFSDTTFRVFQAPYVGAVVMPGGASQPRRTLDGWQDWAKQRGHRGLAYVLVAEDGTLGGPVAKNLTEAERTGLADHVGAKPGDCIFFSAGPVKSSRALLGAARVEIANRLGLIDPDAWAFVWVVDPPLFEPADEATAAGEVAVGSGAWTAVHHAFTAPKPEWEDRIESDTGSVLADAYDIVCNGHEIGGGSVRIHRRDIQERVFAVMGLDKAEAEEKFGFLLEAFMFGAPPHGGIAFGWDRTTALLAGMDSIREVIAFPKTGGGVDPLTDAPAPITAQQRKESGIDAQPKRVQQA
Briefly: Assay for Asp RNA synthetase-1 from Mycobacterium tuberculosis. It is filed as functional. To be noted: 30 µM. On the set-up: scale not given: in the data most compounds retested in dose-response had high values.
On to `CC(C)c1ncc2c(n1)CN(Cc1cccc(OCC(N)=O)c1)CC2`, for which the Percent Effect came to 3.81%.
To `CCc1ncc(CN(C)C(=O)Nc2cccnc2N2CCCC2)s1` belongs 2.75%; to `Cc1cnn(CC(C)NCc2nc(-c3cccnc3)no2)c1` (stereo not given), 1%.
In the case of `COCC(=O)N1CCN(C(=O)c2scnc2C)CC1` it was -5.75%.
`COc1ccc(CNCC2CCN(CC(C)O)CC2)c2ccccc12` (stereo not given): the Percent Effect was -5.41%.
For the compound `CN(Cc1cnn(C)c1)C(=O)NCc1nnc2n1CCC2`, the Percent Effect is -10.2%.
Turning to `COCC(C)(O)CNC(=O)COc1ccccc1OC` (stereo not given), the Percent Effect was -4.69%.
With `CCOC(=O)N1CCC(C(=O)c2cc(F)ccc2F)CC1`, the Percent Effect is 1.26%.
In the case of `Cc1noc(C(C)N2CCN(CC(=O)N3CCOCC3)CC2)n1` (stereo not given) it was -8.27%.
Regarding `COc1ccc(CNC(C)c2ccc3[nH]c(=O)[nH]c3c2)cc1` (stereo not given), the Percent Effect turned out to be 2.66%.
Take `Cc1ccccc1N1CCCN(C(=O)CCCS(N)(=O)=O)CC1`: the Percent Effect came out at 6.58%.
Take `CC(N(C)Cc1nc2c(cnn2C)c(=O)[nH]1)C(C)(C)C` (stereo not given): the Percent Effect was 5.45%.
To `CCCNC(=O)Cn1cc(-c2ccccc2)cn1` belongs -2.52%; to `CCNC(=O)[C@@H]1C[C@@H](NC(=O)Cc2ccccn2)CN1CCCSC`, -0.228%.
To `CS(=O)(=O)N[C@@H]1CCO[C@]2(CCN(C(=O)c3cnccn3)C2)C1` belongs 4.35%; to `Cc1csc(N2CCN(C(=O)Cc3ccsc3)CC2)n1`, 6.55%; to `O=C(NCc1ccoc1)Nc1ccc(CN2CCOC2=O)cc1`, -3.73%.
With `CCc1nccn1C1CCCN(C(=O)c2ccc3nncn3c2)C1` (stereo not given), the Percent Effect was -8.68%.
To `Cc1nc(CN2CCCC(Cn3cc(CCO)nn3)C2)c[nH]1` (stereo not given) belongs 0.881%; to `COCCOc1ccc(NC(=O)C2CCC2)cn1`, -1.46%; to `Cc1c(O)oc(-c2ccc(Br)cc2)nc1=O`, -1.84%.
To `COCCN1CCN(C(=O)c2cc(C(C)C)on2)[C@H]2CS(=O)(=O)C[C@H]21` belongs -3.12%; to `N#Cc1ccc(OCCCN2CCc3cncnc3C2)cc1`, -3.6%; to `Cc1nc(C2CCCN(C(=O)c3cccc4c3OCO4)C2)no1` (stereo not given), 5.25%.
To `COc1ccc(C2CC(=O)Nc3c2cnn3C2CCCC2)cc1` (stereo not given) belongs -1.45%; to `c1cnnc(NCC2CN(Cc3cccc4c3OCCO4)CCO2)c1` (stereo not given), -1.18%.
For the compound `Cc1nc(CN2CCC(C(=O)O)(n3ccc(-c4ccco4)n3)CC2)co1`, the Percent Effect is -1.98%.
To `O=C(CCc1ccccn1)N1CCN(C(=O)CC2CCCCC2)CC1` belongs -2.28%; to `NCc1cnn(-c2ccccc2C(=O)NCCCn2ccnc2)c1`, 0.581%; to `Cn1ccnc1CN1CCN(CC(=O)NCC(F)(F)F)CC1`, 1.97%.
To `Cc1noc(C)c1CCC(=O)NC(C)c1nnc2n1CCC2` (stereo not given) belongs -0.635%.
In the case of `Cn1cc(C(=O)N2CC[C@@H]3[C@@H]2CCN3Cc2cccc(F)c2)cn1` it was -0.0764%; in that of `COCCCN1CCCN(C(C)C(=O)Nc2cccc(I)c2)CC1` (stereo not given), 0.0704%; in that of `CC(Oc1ccccc1C(F)(F)F)C(=O)NCCC(=O)N(C)C` (stereo not given), -1.14%.
`Cc1ccc(NC2CCN(C(=O)c3cccc(F)c3F)CC2)nn1`: the Percent Effect was -4.5%.
For `CCCOc1cc(CNC(=O)Nc2cccnc2N2CCCC2)ccn1`, the Percent Effect turned out to be 1.75%.
To `Cn1cc(CC2CCN(C(=O)NCc3cn4ccsc4n3)C2)cn1` (stereo not given) belongs -4.64%; to `CC(C)N1CCc2c(C#N)c(NCc3ccco3)n3cnnc3c2C1`, 3.86%.
To `O=C(C1=CCCC1)N1C[C@@H]2COC[C@]2(COc2cccnc2)C1` belongs -3.68%; to `Cc1ccc(C(=O)N2CC[C@@H]3[C@H]2CCC(=O)N3c2ccccc2)o1`, -6.1%.
